# Data: ChEMBL document CHEMBL3988442, “University of Dundee, Small-Polar-MMV Screening Library” (2021)
# For some of these results: Entries with a potency or affinity are not part of this list.
# Columns and labels:
# Set-up in all cases: scale not given: direction of the effect not stated beside the values
# [1] = biological target: Protein translocase subunit SecA (Escherichia coli (strain K12)) (UniProt P10408); assay: Assay to Identify E. coli SecA ATPase Inhibitors; format: functional; settings: 30 µM
# [2] = biological target: T1, Ubiquitin-activating enzyme e1, putative (Leishmania donovani (strain BPK282A1)) (UniProt E9BSI1); assay: Leishmania donovani Ubiquitin Activating Enzyme (LdE1); format: functional; settings: 30 µM
# T1 sequence (whole entry): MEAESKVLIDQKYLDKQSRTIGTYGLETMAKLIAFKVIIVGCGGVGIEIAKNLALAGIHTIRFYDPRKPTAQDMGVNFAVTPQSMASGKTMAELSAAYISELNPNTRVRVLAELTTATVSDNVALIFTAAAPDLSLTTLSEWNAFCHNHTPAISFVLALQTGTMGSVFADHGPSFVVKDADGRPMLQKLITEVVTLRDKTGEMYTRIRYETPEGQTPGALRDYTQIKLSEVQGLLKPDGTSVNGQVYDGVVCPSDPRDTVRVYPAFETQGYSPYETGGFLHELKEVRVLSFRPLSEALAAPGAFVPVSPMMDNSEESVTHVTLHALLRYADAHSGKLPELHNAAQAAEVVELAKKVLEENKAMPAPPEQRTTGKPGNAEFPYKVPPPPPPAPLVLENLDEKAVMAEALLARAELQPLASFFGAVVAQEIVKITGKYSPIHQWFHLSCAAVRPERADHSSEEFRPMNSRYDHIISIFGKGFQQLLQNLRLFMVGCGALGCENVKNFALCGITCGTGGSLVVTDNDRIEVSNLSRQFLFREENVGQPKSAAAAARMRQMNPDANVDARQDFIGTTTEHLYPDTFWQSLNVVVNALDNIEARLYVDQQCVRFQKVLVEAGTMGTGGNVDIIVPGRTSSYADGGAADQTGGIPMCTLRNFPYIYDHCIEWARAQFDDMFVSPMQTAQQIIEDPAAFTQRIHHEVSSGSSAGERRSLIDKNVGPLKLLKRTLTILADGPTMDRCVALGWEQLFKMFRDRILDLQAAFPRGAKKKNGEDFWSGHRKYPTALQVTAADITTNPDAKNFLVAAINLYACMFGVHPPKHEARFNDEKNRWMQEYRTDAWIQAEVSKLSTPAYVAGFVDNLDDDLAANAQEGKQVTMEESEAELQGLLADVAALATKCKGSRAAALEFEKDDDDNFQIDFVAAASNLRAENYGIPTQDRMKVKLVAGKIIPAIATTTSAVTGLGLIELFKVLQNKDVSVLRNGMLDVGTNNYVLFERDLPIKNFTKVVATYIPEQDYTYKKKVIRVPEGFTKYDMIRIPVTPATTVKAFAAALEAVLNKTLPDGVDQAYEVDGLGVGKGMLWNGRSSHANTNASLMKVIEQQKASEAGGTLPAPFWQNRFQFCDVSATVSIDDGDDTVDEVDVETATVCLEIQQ
# [3] = biological target: AMP-activated protein kinase, AMPK (Homo sapiens) (UniProt P54646+O43741+P54619+Q9UGJ0+Q9Y478+Q13131+Q9UGI9); assay: AMP-dependent Kinase enzyme assay. An in vitro enzyme assay that detects ADP turnover that is directly proportional to AMPK activity. This uses naive AMPK that is activated during the assay with MK-8722; format: functional; settings: 30 µM
# [4] = biological target: Sialic acid-binding Ig-like lectin 9 (Homo sapiens) (UniProt Q9Y336); assay: Hs-Siglec9 ALPHAscreen SOP 20170721; settings: 10 µM
# [5] = system: Trypanosoma cruzi; assay: Trypanosoma cruzi phosphomannomutase and mannose-1-phosphate guanylyltransferase assay; format: functional; settings: 10 µM
# [6] = biological target: T2, Arginase-2, mitochondrial (Homo sapiens) (UniProt P78540); assay: in vitro enzyme assay to detect the production of urea directly proportional to the activity of Arginase II; format: functional; settings: 33.3 µM; further: in the data most compounds retested in dose-response had high values
# T2 sequence (whole entry): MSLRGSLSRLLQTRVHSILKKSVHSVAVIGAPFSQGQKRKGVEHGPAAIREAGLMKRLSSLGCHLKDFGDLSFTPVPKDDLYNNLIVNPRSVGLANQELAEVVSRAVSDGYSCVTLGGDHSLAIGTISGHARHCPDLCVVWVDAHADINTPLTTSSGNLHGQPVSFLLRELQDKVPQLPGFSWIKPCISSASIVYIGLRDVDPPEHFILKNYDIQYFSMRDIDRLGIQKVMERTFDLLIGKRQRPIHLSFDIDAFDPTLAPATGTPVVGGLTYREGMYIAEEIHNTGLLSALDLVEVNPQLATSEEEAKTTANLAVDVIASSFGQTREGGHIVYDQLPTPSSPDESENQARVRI
# [7] = biological target: T3, Proteasome subunit beta (Trypanosoma cruzi) (UniProt O96673); assay: Trypanosoma cruzi proteasome chymotrypsin-like activity (TcProtChymo) assay.; further: in the data most compounds retested in dose-response had high values; format: functional; settings: 9.37 µM
# T3 sequence (whole entry): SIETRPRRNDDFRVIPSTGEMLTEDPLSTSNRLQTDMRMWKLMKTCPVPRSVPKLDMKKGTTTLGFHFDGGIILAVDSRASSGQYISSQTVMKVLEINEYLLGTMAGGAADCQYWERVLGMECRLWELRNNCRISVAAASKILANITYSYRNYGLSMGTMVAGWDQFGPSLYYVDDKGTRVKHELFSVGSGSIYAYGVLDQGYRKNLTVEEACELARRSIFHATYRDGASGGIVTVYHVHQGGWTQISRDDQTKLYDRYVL
# [8] = species: Homo sapiens; assay: To identify inhibition of the IFN signalling (Jak-Stat) pathway via expression of an eGFP reporter gene under the control of an IFN-stimulated response element (ISRE) containing MxA promoter.; format: functional; settings: 30 µM
# [9] = biological target: T4, Tyrosyl-tRNA synthetase, putative (Trypanosoma cruzi (strain CL Brener)) (UniProt Q4DSP6); assay: Trypanosoma cruzi tyrosyl tRNA synthetase (TcYRS) _High Tyrosine SOP; format: functional; settings: 30 µM; further: in the data most compounds retested in dose-response had high values
# T4 sequence (whole entry): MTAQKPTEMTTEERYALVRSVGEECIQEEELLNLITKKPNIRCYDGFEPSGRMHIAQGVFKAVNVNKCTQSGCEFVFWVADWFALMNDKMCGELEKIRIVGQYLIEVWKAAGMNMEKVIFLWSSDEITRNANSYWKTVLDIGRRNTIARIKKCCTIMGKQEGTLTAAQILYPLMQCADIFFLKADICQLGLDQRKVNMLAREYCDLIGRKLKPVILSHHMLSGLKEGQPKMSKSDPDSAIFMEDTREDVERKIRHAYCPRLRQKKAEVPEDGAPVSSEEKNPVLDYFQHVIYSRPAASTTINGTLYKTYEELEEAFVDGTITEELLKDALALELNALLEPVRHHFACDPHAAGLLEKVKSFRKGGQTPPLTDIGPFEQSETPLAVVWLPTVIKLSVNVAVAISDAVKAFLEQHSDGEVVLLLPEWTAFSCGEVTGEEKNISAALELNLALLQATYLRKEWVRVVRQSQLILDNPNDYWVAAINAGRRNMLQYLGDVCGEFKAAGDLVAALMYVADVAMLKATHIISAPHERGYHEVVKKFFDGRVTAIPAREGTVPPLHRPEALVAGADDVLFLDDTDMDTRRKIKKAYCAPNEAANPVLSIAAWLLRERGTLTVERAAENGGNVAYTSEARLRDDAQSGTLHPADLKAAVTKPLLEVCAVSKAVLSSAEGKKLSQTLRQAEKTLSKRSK
# [10] = biological target: T4, Tyrosyl-tRNA synthetase, putative (Trypanosoma cruzi (strain CL Brener)); assay: Trypanosoma cruzi tyrosyl tRNA synthetase (TcYRS) SOP; format: functional; settings: 30 µM
# [11] = biological target: Chromo domain-containing protein 1 (Saccharomyces cerevisiae (strain ATCC 204508 / S288c) (Baker's yeast)) (UniProt P32657); assay: ScCHD-1 Enzyme Inhibition Assay; format: functional; settings: 30 µM; further: in the data most compounds retested in dose-response had high values
# Chain of Chromo domain-containing protein 1 (Saccharomyces cerevisiae (strain ATCC 204508 / S288c) (Baker's yeast)) (P32657 whole entry, the tested form may be a part): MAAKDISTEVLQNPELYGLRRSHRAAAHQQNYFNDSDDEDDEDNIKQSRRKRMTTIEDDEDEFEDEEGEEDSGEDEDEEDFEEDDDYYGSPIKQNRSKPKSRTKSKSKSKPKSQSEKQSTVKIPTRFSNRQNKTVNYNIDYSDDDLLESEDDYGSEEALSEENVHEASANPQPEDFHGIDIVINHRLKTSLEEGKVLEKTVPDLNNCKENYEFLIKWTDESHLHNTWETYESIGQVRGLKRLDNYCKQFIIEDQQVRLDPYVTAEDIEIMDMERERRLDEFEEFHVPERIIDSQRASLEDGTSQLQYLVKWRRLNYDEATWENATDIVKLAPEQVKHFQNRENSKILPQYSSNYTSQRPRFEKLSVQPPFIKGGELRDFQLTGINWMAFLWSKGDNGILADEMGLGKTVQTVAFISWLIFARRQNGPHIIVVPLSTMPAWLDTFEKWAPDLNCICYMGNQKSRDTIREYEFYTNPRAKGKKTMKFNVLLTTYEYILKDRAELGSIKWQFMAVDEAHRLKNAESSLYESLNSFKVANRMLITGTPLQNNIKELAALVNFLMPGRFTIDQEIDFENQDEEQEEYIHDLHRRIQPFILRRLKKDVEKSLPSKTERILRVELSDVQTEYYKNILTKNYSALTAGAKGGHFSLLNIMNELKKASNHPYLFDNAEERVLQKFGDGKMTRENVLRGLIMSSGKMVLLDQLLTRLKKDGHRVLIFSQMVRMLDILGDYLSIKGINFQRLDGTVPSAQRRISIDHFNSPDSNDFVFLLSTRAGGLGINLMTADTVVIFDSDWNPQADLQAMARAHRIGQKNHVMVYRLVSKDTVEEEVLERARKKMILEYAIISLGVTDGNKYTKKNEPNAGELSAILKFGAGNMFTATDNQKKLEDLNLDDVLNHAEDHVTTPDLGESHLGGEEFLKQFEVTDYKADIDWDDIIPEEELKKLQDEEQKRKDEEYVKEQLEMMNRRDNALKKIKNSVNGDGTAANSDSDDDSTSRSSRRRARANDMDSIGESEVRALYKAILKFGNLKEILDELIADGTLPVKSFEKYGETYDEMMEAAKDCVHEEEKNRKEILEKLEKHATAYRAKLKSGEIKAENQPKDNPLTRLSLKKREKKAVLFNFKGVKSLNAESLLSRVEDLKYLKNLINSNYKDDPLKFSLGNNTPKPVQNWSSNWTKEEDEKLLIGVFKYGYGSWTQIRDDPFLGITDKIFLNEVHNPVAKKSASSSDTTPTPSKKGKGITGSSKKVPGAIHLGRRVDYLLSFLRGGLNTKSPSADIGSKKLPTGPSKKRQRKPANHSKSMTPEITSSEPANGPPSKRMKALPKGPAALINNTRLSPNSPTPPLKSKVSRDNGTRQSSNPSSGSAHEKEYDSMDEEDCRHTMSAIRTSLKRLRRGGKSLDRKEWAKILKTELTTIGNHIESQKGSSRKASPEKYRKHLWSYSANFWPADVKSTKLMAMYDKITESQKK
# Chain of Protein translocase subunit SecA (Escherichia coli (strain K12)) (P10408 whole entry): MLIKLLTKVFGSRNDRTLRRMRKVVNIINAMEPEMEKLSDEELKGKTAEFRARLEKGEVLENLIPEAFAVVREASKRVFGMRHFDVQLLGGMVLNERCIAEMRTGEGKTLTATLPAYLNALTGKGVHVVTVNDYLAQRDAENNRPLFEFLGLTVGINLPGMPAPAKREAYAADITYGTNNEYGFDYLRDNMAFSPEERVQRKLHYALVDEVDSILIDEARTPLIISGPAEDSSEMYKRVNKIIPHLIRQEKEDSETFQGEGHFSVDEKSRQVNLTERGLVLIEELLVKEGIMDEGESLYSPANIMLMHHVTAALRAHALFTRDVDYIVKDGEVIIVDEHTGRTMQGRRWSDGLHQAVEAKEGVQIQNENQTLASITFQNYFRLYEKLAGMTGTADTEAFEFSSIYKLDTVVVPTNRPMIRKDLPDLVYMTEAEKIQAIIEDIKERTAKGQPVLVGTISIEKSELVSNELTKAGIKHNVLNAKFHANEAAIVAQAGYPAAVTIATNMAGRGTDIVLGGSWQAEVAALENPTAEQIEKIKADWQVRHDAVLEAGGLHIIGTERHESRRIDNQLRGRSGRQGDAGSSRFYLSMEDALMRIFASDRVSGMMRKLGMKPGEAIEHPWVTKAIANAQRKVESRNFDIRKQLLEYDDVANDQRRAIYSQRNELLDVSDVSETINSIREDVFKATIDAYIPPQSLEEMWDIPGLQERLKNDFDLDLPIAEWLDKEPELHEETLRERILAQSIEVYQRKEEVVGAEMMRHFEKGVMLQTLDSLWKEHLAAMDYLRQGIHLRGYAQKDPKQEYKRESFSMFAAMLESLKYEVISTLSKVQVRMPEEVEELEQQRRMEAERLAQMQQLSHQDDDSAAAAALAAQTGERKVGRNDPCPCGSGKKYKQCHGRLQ
# Chain of Sialic acid-binding Ig-like lectin 9 (Homo sapiens) (Q9Y336 whole entry): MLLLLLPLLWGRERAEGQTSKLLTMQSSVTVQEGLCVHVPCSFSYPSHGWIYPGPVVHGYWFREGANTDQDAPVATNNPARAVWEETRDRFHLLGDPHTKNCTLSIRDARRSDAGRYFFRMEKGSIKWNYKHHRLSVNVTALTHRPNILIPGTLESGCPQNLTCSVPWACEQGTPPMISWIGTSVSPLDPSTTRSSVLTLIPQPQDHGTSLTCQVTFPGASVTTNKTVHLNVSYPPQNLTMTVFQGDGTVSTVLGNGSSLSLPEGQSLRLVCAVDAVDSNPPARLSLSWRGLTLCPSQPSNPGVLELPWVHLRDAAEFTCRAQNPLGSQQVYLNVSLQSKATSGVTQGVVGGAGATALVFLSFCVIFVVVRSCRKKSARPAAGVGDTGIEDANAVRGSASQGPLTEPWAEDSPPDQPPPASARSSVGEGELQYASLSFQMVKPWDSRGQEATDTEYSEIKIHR
Structure (SMILES),Percent Effect [1] [%],Percent Effect [2] [%],Percent Effect [3] [%],Percent Effect [4] [%],Percent Effect [5] [%],Percent Effect [6] [%],Percent Effect [7] [%],Percent Effect [8] [%],Percent Effect [9] [%],Percent Effect [10] [%],Percent Effect [11] [%]
Cc1cnccc1CN1CC[C@@](C)(O)[C@H](Oc2ccccc2)C1,-3.92,9.46,0.664,-0.228,7.51,-4.41,12.9,-16.3,3.23,9.09,-13.2
Cc1cccc2c1cnn2CCCNC(=O)C(C)C,-4.75,13,0.24,14.3,7.96,-5.52,6.16,5.24,5.38,11.1,-0.927
Cc1nc(C)c(CNC(=O)NC(c2nnc3n2CCC3)C(C)C)s1 (stereo not given),-6.15,0,-0.521,1.26,-4.1,-2.08,12.8,8.88,5.94,11,-0.921
CCc1nc(C)c(C(=O)NCCNc2cnccn2)s1,-1.34,21.1,-0.0117,-1.62,1.77,-1.44,15.8,4.13,9.36,25.9,-8.55
CC(C)(C)OC(=O)CNC(=O)CCc1nnc(-c2ccsc2)o1,-5.71,5.2,2.21,5.6,-0.688,24.8,16.1,6.67,3.23,3.7,-0.78
O=C(NCCOc1cccc(Cl)c1)C1CC(=O)N(CC2CC2)C1 (stereo not given),-3.05,26.3,6.34,-5.8,6.82,4.32,13.3,-1.81,4.43,25.9,-10.9
O=C1CO[C@@H]2CN(CC3CCOCC3)C[C@H]2N1CC1CC1,-3.37,10.8,5.33,-0.714,-5.18,5.41,20.1,10.6,5.41,17.9,3.58
CCN1CCN(CC(O)c2ccc(F)cc2)CC1 (stereo not given),-4.5,2.7,-2.92,3.74,-2.92,-0.401,3.96,3.68,5.42,13.6,-6.3
CC(=O)c1cccc(OCC(=O)NS(=O)(=O)c2ccc(C)s2)c1,-6.93,12.7,-2.86,9.9,4.63,-4.56,3.85,-8.7,3.45,13.9,-6.95
CCCNC(=O)c1ccc2c(c1)C(=O)N(CC(C)C)C2=O,-2.78,-8.11,0.767,5.78,-2.32,-10,3.45,0.98,0.529,2.44,-2.46
Cc1ncsc1C(=O)NC1CCN(CC(=O)N(C)c2ccccc2)CC1,-6.03,18.4,-4.03,6.55,-0.654,-0.719,3.3,1.23,10.3,18.5,2.33
Cc1ccc(C(=O)N2CCN(S(C)(=O)=O)CC2)cc1N1CCNC1=O,-5.92,8,3.73,15.8,2.24,5.73,15.5,16.6,6.01,11.1,-6.07
OCC1CCCN1c1cc(N2CCC(OC3CCCC3)CC2)ncn1 (stereo not given),-0.479,23.4,-10.1,-5.43,3.04,2.32,15.8,-7.13,7.62,23.5,-22.6
CC(C)CNC(=O)Nc1ccc(CN2CCOC2=O)cc1,-6.23,-15.3,-5.54,6.22,-2.23,0.442,12.8,25.7,-7.37,-25.6,-1.07
CCn1cnnc1CNC(=O)N1CCN(c2nc(C)c(C)s2)CC1,-8.34,10.4,-7.32,12.2,4.68,-4.27,0.676,-2.89,5.83,19.5,-9.23
COc1ccc(OCC(=O)NC(C)c2ccc(F)cc2)c(C(=O)O)c1 (stereo not given),-5.45,5.41,1.14,2.91,2.05,5.21,0.944,-0.568,4.3,13.6,-5.02
COc1ccccc1CC1CCCN(CC(=O)N2CCOCC2)C1 (stereo not given),-0.695,-7.79,1.77,6.99,1.08,2.32,-1.54,2.85,-1.91,0,-10
O=C(c1ccoc1)N1CC[C@@H]2[C@H]1CCC(=O)N2c1ccccc1,-4.24,10.7,10.1,-2.97,-1.97,-1.63,5.02,10.8,9.57,14.1,-0.93
O=C(NCCNc1ncccn1)Nc1cc(C(F)(F)F)c[nH]c1=O,-4.49,8.11,2.74,1.17,1.02,-2.4,0.539,8.76,6.93,15.8,-3.38
COc1ccc(F)cc1C(C)NC(=O)c1nnc(C)s1 (stereo not given),-4.77,-2.7,0.954,-9.5,-2.05,0.248,-4.89,-14.3,-3.23,-1.24,3.82
